Laboratory results from PubChem BioAssay.
Where “and” joins values, the source holds several entries; their conditions need not be identical. Equal entries are not always repeated. Calls of active or inactive are those of the source. Unless noted, how the calls were made is not given here. Square brackets hold non-standard residues; d marks the D form. Peptide text beside a SMILES is read from it. * marks the point of attachment. Phe(ol) = N[C@H](CO)Cc1ccccc1; Cbz = O=C(OCc1ccccc1)*; Aib = CC(C)(N)C(=O)O

Legend:
[1] = viability loss with induced miR-34 in A549 – imaging, A549 dox-inducible miR-34, nuclei and caspase counts, primary screen (AID 1347080;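 active means compounds whose cell count with miR-34 switched on is under 0.7 times the count with it off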); conditions: A549 miR-34 inducible, Hoechst nuclei count, 48 h
[2] = chitosan synthesis blockers in C. neoformans – flow cytometry, Cibacron Brilliant Red staining (AID 1347148); conditions: Cryptococcus neoformans chitosan, stronger effect = lower value; at 10 µM unless noted;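 further: compound exposure lasted three days at 37 degrees C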
[3] = stronger effect = lower value, cell number ratio, induced over uninduced
[4] = measured here: relative caspase fold change +Dox/-Dox
[5] = measured here: total cells with miR-34 induction, stronger effect = lower value
[6] = measured here: total cells without miR-34 induction

NC(=NCc1ccc(Cl)cc1Cl)NC(=O)c1nc(Cl)c(N)nc1N
fold change [1, 3]: 1.01 (inactive)
fold change [1, 4]: 0.617
cell count [1, 5]: 1450
cell count [1, 6]: 1430
fold fluorescence [2]: 10.2 [at 117.6 µM] (inactive)

CCCCC/C=C\C\C=C/C=C/C=C/[C@@H](SC[C@H](NC(=O)CC[C@H](N)C(=O)O)C(=O)NCC(=O)O)[C@@H](O)CCCC(=O)O
fold change [1, 3]: 1.08 (inactive)
fold change [1, 4]: 1.43
cell count [1, 5]: 6410
cell count [1, 6]: 5930
fold fluorescence [2]: 3.59 [at 1 µM] (inactive)

CC12C=CC(=O)C=C1CCC1C2=CCC2(C)C1CC[C@@H]2C(=O)CN1CCN(c2cc(N3CCCC3)nc(N3CCCC3)n2)CC1 (stereo not given in full)
fold change [1, 3]: 0.969 (inactive)
fold change [1, 4]: 1.43
cell count [1, 5]: 4330
cell count [1, 6]: 4470
fold fluorescence [2]: 7.93 [at 81.9 µM] (inactive)

NC1=NC2C(N=C(Br)N2C2O[C@H]3COP(=O)(O)O[C@@H]3[C@@H]2O)C(=O)N1 (stereo not given in full)
fold change [1, 3]: 0.962 (inactive)
fold change [1, 4]: 1.29
cell count [1, 5]: 6370
cell count [1, 6]: 6620
fold fluorescence [2]: 4.24 [at 117.3 µM] (inactive)

COC(=O)/C=C/c1ccc(C(=O)NCC(=O)N[C@@H](CCC(=O)OC)C(=O)N[C@@H](CC(C)C)C(N)=O)cc1
fold change [1, 3]: 0.902 (inactive)
fold change [1, 4]: 1.99
cell count [1, 5]: 5510
cell count [1, 6]: 6100
fold fluorescence [2]: 4.66 [at 96.4 µM] (inactive)

CC(=O)N[C@@H](CC(C)C)C(=O)N[C@@H](CC(C)C)C(=O)N[C@H](C=O)CCCN=C(N)N
fold change [1, 3]: 0.979 (inactive)
fold change [1, 4]: 0.761
cell count [1, 5]: 5980
cell count [1, 6]: 6110
fold fluorescence [2]: 4.98 [at 117.2 µM] (inactive)

Nc1cc(N2CCCCC2)nc(N)[n+]1OS(=O)(=O)[O-]
fold change [1, 3]: 0.999 (inactive)
fold change [1, 4]: 1.39
cell count [1, 5]: 5860
cell count [1, 6]: 5870
fold fluorescence [2]: 3.52 [at 172.8 µM] (inactive)

CCCCC[C@@H](O)/C=C/[C@H]1[C@H](C/C=C\CCCC(=O)O)[C@H](O)C[C@@H]1O
fold change [1, 3]: 1.15 (inactive)
fold change [1, 4]: 0.636
cell count [1, 5]: 6980
cell count [1, 6]: 6050
fold fluorescence [2]: 3.65 (inactive)

CN([C@@H](Cc1ccc(OS(=O)(=O)c2cccc3cnccc23)cc1)C(=O)N1CCN(c2ccccc2)CC1)S(=O)(=O)c1cccc2cnccc12
fold change [1, 3]: 0.962 (inactive)
fold change [1, 4]: 1.57
cell count [1, 5]: 5440
cell count [1, 6]: 5650
fold fluorescence [2]: 3.04 [at 69.3 µM] (inactive)

COc1ccc([C@H]2Sc3ccccc3N(CCN(C)C)C(=O)[C@H]2OC(C)=O)cc1
fold change [1, 3]: 1.07 (inactive)
fold change [1, 4]: 1.13
cell count [1, 5]: 5870
cell count [1, 6]: 5500
fold fluorescence [2]: 4.51 [at 120.6 µM] (inactive) and 3.48 [at 120.6 µM] (inactive)

CCCCCCCC/C=C\CCCCCCCC(=O)OC[C@H](CO)OC(=O)CCCCCCC/C=C\CCCCCCCC
fold change [1, 3]: 1.03 (inactive)
fold change [1, 4]: 0.954
cell count [1, 5]: 5310
cell count [1, 6]: 5170
fold fluorescence [2]: 4.1 (inactive)

CC(C)[C@@H]1NC(=O)[C@H](Cc2ccccc2)NC(=O)[C@@H](CC(=O)O)NC(=O)CNC(=O)[C@H](CCCN=C(N)N)NC1=O
fold change [1, 3]: 1.03 (inactive)
fold change [1, 4]: 0.655
cell count [1, 5]: 1320
cell count [1, 6]: 1280
fold fluorescence [2]: 6.81 [at 87 µM] (inactive)

CCCCCC(=O)/C=C/C=C\C/C=C\C/C=C\CCCC(=O)O
fold change [1, 3]: 0.995 (inactive)
fold change [1, 4]: 1.32
cell count [1, 5]: 6100
cell count [1, 6]: 6140
fold fluorescence [2]: 5.6 [at 1 µM] (inactive)

CCCCC/C=C\C\C=C/C=C/C=C/[C@@H](SC[C@H](N)C(=O)O)[C@@H](O)CCCC(=O)O
fold change [1, 3]: 1.09 (inactive)
fold change [1, 4]: 1.02
cell count [1, 5]: 6150
cell count [1, 6]: 5660
fold fluorescence [2]: 3.87 [at 1 µM] (inactive)

CCCCCCCCCCC1=C(C)C(=O)C(OC)=C(OC)C1=O
fold change [1, 3]: 0.94 (inactive)
fold change [1, 4]: 1.42
cell count [1, 5]: 3450
cell count [1, 6]: 3660
fold fluorescence [2]: 4.65 [at 155.1 µM] (inactive)

N#C/C(=C/c1ccc(O)c(O)c1)C(=O)OC/C=C/c1ccccc1
fold change [1, 3]: 1.11 (inactive)
fold change [1, 4]: 1.47
cell count [1, 5]: 4460
cell count [1, 6]: 4020
fold fluorescence [2]: 10.2 [at 155.6 µM] (inactive)

CCCCC/C=C\C\C=C/C=C/C=C/[C@@H](SC[C@H](N)C(=O)NCC(=O)O)[C@@H](O)CCCC(=O)O
fold change [1, 3]: 0.978 (inactive)
fold change [1, 4]: 1.35
cell count [1, 5]: 5990
cell count [1, 6]: 6130
fold fluorescence [2]: 3.83 [at 1 µM] (inactive)

CC1(C)Oc2ccc(C#N)cc2[C@@H](OC2=CC(=O)CC2)[C@@H]1O
fold change [1, 3]: 0.927 (inactive)
fold change [1, 4]: 1.24
cell count [1, 5]: 5940
cell count [1, 6]: 6400
fold fluorescence [2]: 3.79 [at 167 µM] (inactive)

CCC(C)[C@H](NS(=O)(=O)c1cccc2ccccc12)C(=O)N[C@H](C=O)Cc1c[nH]c2ccccc12 (stereo not given in full)
fold change [1, 3]: 0.877 (inactive)
fold change [1, 4]: 1.24
cell count [1, 5]: 2990
cell count [1, 6]: 3410
fold fluorescence [2]: 3.23 [at 101.7 µM] (inactive)

CC(=O)OCOC(c1cc([N+](=O)[O-])ccc1Oc1ccc(Br)cc1)P(=O)(OCOC(C)=O)OCOC(C)=O (stereo not given)
fold change [1, 3]: 1.27 (inactive)
fold change [1, 4]: 0.666
cell count [1, 5]: 3110
cell count [1, 6]: 2450
fold fluorescence [2]: 3.77 [at 80.6 µM] (inactive)

CCCCCCCCCCCCCCCCOC[C@H](CO)OC
fold change [1, 3]: 0.866 (inactive)
fold change [1, 4]: 0.894
cell count [1, 5]: 4770
cell count [1, 6]: 5500
fold fluorescence [2]: 4.63 (inactive)

O=C[C@@H]1CCCN1C(=O)[C@@H]1CCCN1C(=O)OCc1ccccc1 (Cbz-Pro-Pro-aldehyde)
fold change [1, 3]: 0.854 (inactive)
fold change [1, 4]: 1.14
cell count [1, 5]: 5160
cell count [1, 6]: 6040
fold fluorescence [2]: 5.13 [at 151.3 µM] (inactive)

CCCCCCCCCC(=O)OC[C@H](CO)OC(=O)CCCCCCCCC
fold change [1, 3]: 0.939 (inactive)
fold change [1, 4]: 0.854
cell count [1, 5]: 5260
cell count [1, 6]: 5600
fold fluorescence [2]: 7.36 (inactive)

CCCCCCCCCCCCCCCCOC[C@H](CO)OC(C)=O
fold change [1, 3]: 0.961 (inactive)
fold change [1, 4]: 1.5
cell count [1, 5]: 5130
cell count [1, 6]: 5340
fold fluorescence [2]: 4.43 (inactive)

CCCCC[C@@H](O)/C=C/[C@H]1[C@H](C/C=C\CCCC(=O)O)C(=O)C[C@@H]1O
fold change [1, 3]: 0.916 (inactive)
fold change [1, 4]: 0.858
cell count [1, 5]: 4850
cell count [1, 6]: 5300
fold fluorescence [2]: 3.88 (inactive)

CCC(C)[C@@H](CO[C@@H](Cc1ccccc1)C(=O)N[C@@H](CCS(C)(=O)=O)C(=O)OC(C)C)NC[C@@H](N)CS (stereo not given in full)
fold change [1, 3]: 0.946 (inactive)
fold change [1, 4]: 1.27
cell count [1, 5]: 3500
cell count [1, 6]: 3700
fold fluorescence [2]: 3.05 [at 89.3 µM] (inactive)

CC(=O)NC(C)(C)C(=O)N1CCC[C@H]1C(=O)NC(C)(C)C(=O)N[C@@H](C)C(=O)NC(C)(C)C(=O)N[C@@H](C)C(=O)N[C@@H](CCC(N)=O)C(=O)NC(C)(C)C(=O)N[C@H](C(=O)NC(C)(C)C(=O)NCC(=O)N[C@@H](CC(C)C)C(=O)NC(C)(C)C(=O)N1CCC[C@H]1C(=O)N[C@H](C(=O)NC(C)(C)C(=O)NC(C)(C)C(=O)N[C@@H](CCC(=O)O)C(=O)N[C@@H](CCC(N)=O)C(=O)N[C@H](CO)Cc1ccccc1)C(C)C)C(C)C (Ac-[Aib]P[Aib]A[Aib]AQ[Aib]V[Aib]GL[Aib]PV[Aib][Aib]EQ[Phe(ol)])
fold change [1, 3]: 1.08 (inactive)
fold change [1, 4]: 1.3
cell count [1, 5]: 1460
cell count [1, 6]: 1350
fold fluorescence [2]: 7.73 [at 25.5 µM] (inactive)

CCCCC/C=C\C/C=C\CCCCCCCC(=O)O[C@@H](CO)COC(=O)CCCCCCCCCCCCCCCCC
fold change [1, 3]: 0.999 (inactive)
fold change [1, 4]: 1.31
cell count [1, 5]: 6430
cell count [1, 6]: 6430
fold fluorescence [2]: 4.76 (inactive)

C=C[C@@]1(C)CC(=O)[C@]2(O)[C@@]3(C)[C@H](O)CCC(C)(C)[C@@H]3[C@H](O)[C@H](OC(C)=O)[C@@]2(C)O1
fold change [1, 3]: 0.854 (inactive)
fold change [1, 4]: 0.977
cell count [1, 5]: 5250
cell count [1, 6]: 6150
fold fluorescence [2]: 6.21 [at 121.8 µM] (inactive)

c1ccc(CN(CCN(Cc2ccccn2)Cc2ccccn2)Cc2ccccn2)nc1
fold change [1, 3]: 0.775 (inactive)
fold change [1, 4]: 2.99
cell count [1, 5]: 418
cell count [1, 6]: 538
fold fluorescence [2]: 9.33 [at 117.8 µM] (inactive)

CCCC[C@@H](C)/C=C(C)/C=C(\C)C(=O)NC1=C[C@@](O)(/C=C/C=C/C=C/C(=O)NC2=C(O)CCC2=O)[C@@H]2O[C@@H]2C1=O
fold change [1, 3]: 1.01 (inactive)
fold change [1, 4]: 1.03
cell count [1, 5]: 1310
cell count [1, 6]: 1290
fold fluorescence [2]: 7.73 [at 90.8 µM] (inactive)

CCCCC[C@H](O)CC(=O)CCc1ccc(O)c(OC)c1
fold change [1, 3]: 0.985 (inactive)
fold change [1, 4]: 0.961
cell count [1, 5]: 5360
cell count [1, 6]: 5440
fold fluorescence [2]: 5.62 [at 169.8 µM] (inactive)

CCCCCCCCCCCCCCCCCCc1ccc(C(=O)/C=C/C(=O)O)cc1
fold change [1, 3]: 0.918 (inactive)
fold change [1, 4]: 0.873
cell count [1, 5]: 5110
cell count [1, 6]: 5560
fold fluorescence [2]: 13.3 [at 116.6 µM] (inactive)

Nc1ncnc2c1nc(Br)n2C1O[C@H]2COP(=O)(O)O[C@@H]2[C@@H]1O (stereo not given in full)
fold change [1, 3]: 0.835 (inactive)
fold change [1, 4]: 1.27
cell count [1, 5]: 4570
cell count [1, 6]: 5470
fold fluorescence [2]: 3.88 [at 122.5 µM] (inactive)

CC[C@H]1[C@@H]2C=C[C@@H]3[C@H]4C/C=C\C(=O)NCCC[C@@H]5NC(=O)C(=C5O)C(=O)CC[C@@H]4C[C@@H]3[C@H]2C[C@H]1C
fold change [1, 3]: 1.96 (inactive)
fold change [1, 4]: 0.587
cell count [1, 5]: 636
cell count [1, 6]: 324
fold fluorescence [2]: 7.3 [at 104 µM] (inactive)

C[C@H]([C@H](C)N1CC(=O)NC(=O)C1)N1CC(=O)NC(=O)C1
fold change [1, 3]: 0.938 (inactive)
fold change [1, 4]: 0.644
cell count [1, 5]: 1940
cell count [1, 6]: 2070
fold fluorescence [2]: 4.39 [at 177.1 µM] (inactive)

CCCC(=O)Nc1nc2c(ncn2C2O[C@H]3COP(=O)(O)O[C@@H]3[C@@H]2OC(=O)CCC)c(=O)[nH]1 (stereo not given in full)
fold change [1, 3]: 1.02 (inactive)
fold change [1, 4]: 0.664
cell count [1, 5]: 5430
cell count [1, 6]: 5330
fold fluorescence [2]: 6.9 [at 103 µM] (inactive)
